Results on 39 compounds are retold here after PubChem BioAssay AID651949 (Broad Institute, 2012).

Molecules are shown by their SMILES. Results with a measured potency or affinity are listed apart. Values without a mark were called inactive. The source made the active and inactive calls.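 How the source made its calls: active means compounds lowering cell ATP signal whose fitted half-maximal concentration is at most twice the top tested dose; inconclusive means flat curve with 30 to 70% signal loss, or poor fit; inactive means the rest.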

This experiment is described as follows: HEK293T cell cytotoxicity, dose response, cytotoxicity control, CellTiter-Glo luminescence, dry powder, set 6 (AID 651949). The following applies: HEK293T viability, CellTiter-Glo ATP luminescence, 48 h; series mostly up to 26 µM; activity change, negative = cytotoxicity: at the top concentration. (In general: In ATP-based viability assays light output follows the ATP content of the culture.)
Regarding `c1ccc(-n2cc(CSc3nnc(C4CCCC4)o3)nn2)cc1`, the “activity change, negative = cytotoxicity” value is -8.38%.

Turning to `COc1ccccc1CSc1nnc(-c2ccccc2)o1`, the “activity change, negative = cytotoxicity” value is -4.23%.

Regarding `Cc1nnc(SCc2ccccc2)o1`, the “activity change, negative = cytotoxicity” value is -5.62%.

`c1ccc(CSc2nnc(-c3cscn3)o2)cc1`: the “activity change, negative = cytotoxicity” value was -22%.

As to `c1ccc(CNc2nnc(-c3ccccc3)o2)cc1`, the “activity change, negative = cytotoxicity” value is -19.3%.

Turning to `Clc1ccc(-c2nnc(SCc3cn(Cc4ccccc4)nn3)o2)cc1`, the “activity change, negative = cytotoxicity” value is 16.9%.

With `Brc1ccc(-c2nnc(SCc3ccccn3)o2)cc1`, the “activity change, negative = cytotoxicity” value was -26.7%.

Regarding `N#Cc1ccccc1CSc1nnc(-c2ccccc2)o1`, the “activity change, negative = cytotoxicity” value was -15.6%.

For the compound `c1ccc(-c2nnc(SCCN3CCN(c4ccccc4)CC3)o2)cc1`, the “activity change, negative = cytotoxicity” value was -23.5%.

For the compound `Fc1ccc(-c2nnc(SCc3cn(-c4ccccc4)nn3)o2)cc1`, the “activity change, negative = cytotoxicity” value is -13.2%.

Consider `Fc1ccccc1CSc1nnc(-c2ccccc2)o1`, for which the “activity change, negative = cytotoxicity” value was -18.1%.

As to `CCSc1nnc(-c2ccccc2)o1`, the “activity change, negative = cytotoxicity” value was -17.3%.

With `Fc1ccc(CSc2nnc(-c3ccccc3)o2)cc1`, the outcome was inactive.

Take `FC1(F)CN(CCSc2nnc(-c3ccccc3)o2)C1`: the “activity change, negative = cytotoxicity” value is -10.1%.

For `Cc1ccccc1CSc1nnc(-c2ccccc2)o1`, the “activity change, negative = cytotoxicity” value was -19.8%.

Consider `c1ccc(-c2ccc(CSc3nnc(-c4ccccc4)o3)cc2)cc1`, for which the “activity change, negative = cytotoxicity” value is -12.2%.

For `FC(F)(F)Oc1ccccc1-c1nnc(SCc2ccccc2)o1`, the “activity change, negative = cytotoxicity” value was 8.46%.

In the case of `Cc1ccccc1-c1nnc(SCc2ccccc2)o1`, the “activity change, negative = cytotoxicity” value was 4.81%.

Turning to `COc1ccccc1-c1nnc(SCc2ccccc2)o1`, the “activity change, negative = cytotoxicity” value is -0.598%.

On to `c1ccc(CCc2nnc(-c3ccccc3)o2)cc1`, for which the “activity change, negative = cytotoxicity” value is -22.1%.

`c1ccc(-c2nnc(SCCN3CCCC3)o2)cc1`: the “activity change, negative = cytotoxicity” value was -11.4%.

Regarding `c1ccc(CSc2nnc(-c3cnco3)o2)cc1`, the “activity change, negative = cytotoxicity” value is -14.8%.

Take `c1ccc(CSc2nnc(-c3ccncc3)o2)cc1`: the “activity change, negative = cytotoxicity” value was -19%.

With `Clc1ccccc1CSc1nnc(-c2ccccc2)o1`, the “activity change, negative = cytotoxicity” value was -13.2%.

On to `N#Cc1cccc(-c2nnc(SCc3ccccc3)o2)c1`, for which the “activity change, negative = cytotoxicity” value is -15.6%.

On to `CN(C)CCSc1nnc(-c2ccccc2)o1`, for which the “activity change, negative = cytotoxicity” value was 3.08%.

As to `c1ccc(CSc2nnc(-c3cccnc3)o2)cc1`, the “activity change, negative = cytotoxicity” value was -4.32%.

Regarding `FC(F)(F)c1ccc(CSc2nnc(-c3ccccc3)o2)cc1`, the “activity change, negative = cytotoxicity” value is -5.71%.

For the compound `CS(=O)(=O)c1ccccc1-c1nnc(SCc2ccccc2)o1`, the “activity change, negative = cytotoxicity” value was -29.6%.

As for `Fc1ccc(CSc2nnc(-c3cccnc3)o2)cc1`, the “activity change, negative = cytotoxicity” value is 5.85%.

For the compound `c1ccc(CSc2nnc(-c3cccnc3)o2)nc1`, the “activity change, negative = cytotoxicity” value was 26.4%.

As for `c1ccc(CSc2ncc(-c3ccccc3)o2)cc1`, the “activity change, negative = cytotoxicity” value was 8.63%.

Turning to `COc1cccc(CSc2nnc(-c3ccccc3)o2)c1`, the “activity change, negative = cytotoxicity” value is -8.87%.

Consider `c1ccc(CSc2nnc(-c3cc4ccccc4o3)o2)cc1`, for which the “activity change, negative = cytotoxicity” value is -5.2%.

On to `CC(C)c1nnc(SCc2ccccc2)o1`, for which the “activity change, negative = cytotoxicity” value is 20.4%.

Turning to `c1ccc(CSc2nnc(-c3cccs3)o2)cc1`, the “activity change, negative = cytotoxicity” value was 12.7%.

Consider `Brc1cccc(-c2nnc(SCc3ccccn3)o2)c1`, for which the “activity change, negative = cytotoxicity” value was -29.4%.

As for `c1ccc(CSc2nnc(-c3ccccn3)o2)cc1`, the “activity change, negative = cytotoxicity” value is -16.3%.

For `Brc1ccc(CSc2nnc(-c3ccccc3)o2)cc1`, the “activity change, negative = cytotoxicity” value was -4.14%.
